Here are results for 40 compounds from PubChem BioAssay (Tox21).

“And” between values parts separate entries of the source, which are not always exact repeats. Equal entries are not always repeated. Records with an inconclusive call do not appear. Entries that show only a call come without a potency. The source made the active and inactive calls. The call rests on the fitted dose curve. Residues, ends and D or L forms follow the SMILES beside them.
Potency means the concentration at half of the fitted maximal effect.

The nature of this experiment: qHTS assay to identify small molecule antagonists of the estrogen receptor alpha (ER-alpha) signaling pathway using the BG1 cell line (AID 743080).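 Further: BG1 cells stimulated with 17beta-estradiol alongside compound; nearly all actives have a fitted effect of over 25% in size.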 Particulars: BG1Luc4E2 ERE-luciferase antagonist mode, luminescence; series mostly up to 70.3 µM. The source says: National Center for Advancing Translational Sciences [NCATS]
NIH Chemical Genomics Center [NCGC]
U.S. Environmental Protection Agency [EPA]
National Institutes of Environmental Health Sciences [NIEHS]
National Toxicology Program [NTP]
U.S. Food and Drug Administration [FDA]
Estrogen receptor (ER), a nuclear hormone receptor, plays an important role in development, metabolic homeostasis and reproduction. Endocrine disrupting chemicals (EDCs) and their interactions with steroid hormone receptors like ER causes disruption of normal endocrine function. Therefore, it is important to understand the effect of environmental chemicals on the ER signaling pathway. To identify ER antagonists, BG1-Luc-4E2 cell line (provided by Dr. Michael Denison from University of California) has been used to screen the Tox21 10K compound library. BG1Luc4E2 cell line endogenously expresses full-length ER-alpha and is stably transfected with a plasmid containing four estrogen responsive elements (ERE) upstream of a luciferase reporter gene.
Tox21 Assay Protocol Summary:
BG1-Luc-4E2 cells were cultured in phenol red free assay medium containing 10% charcoal stripped FBS for 5 days before the assay was performed. The cells were dispensed at 4,000 cells/4 uL of assay medium per well into white wall/solid-bottom 1536-well plates using a Multidrop Combi (ThermoFisher Scientific, Waltham, MA) dispenser. The assay plates were incubated at a 37C and 5% CO2 for 24 h, and then 23 nL of compounds dissolved in DMSO, positive controls or DMSO only was transferred to the assay plate using a Pintool station (Kalypsys, San Diego, CA), followed by addition of 1 uL of 17beta-estradiol in assay medium using a Flying Reagent Dispenser (Aurora Discovery, San Diego, CA). After the plates were incubated at 37 C and 5% CO2 for 21.5 h, 1 uL of CellTiter-Fluor reagent (Promega, Madison, WI) of measuring cytotoxicity was added using Flying Reagent Dispenser (FRD) to each well. The assay plates were incubated at 37 C and 5% CO2 for additional 30 min and the fluorescence intensity was quantified by a ViewLux plate reader (PerkinElmer, Shelton, CT). For measuring luciferase reporter gene activity, 4 uL of ONE-Glo reagent (Promega) was added to each plate using an FRD and luminescence was quantified by a ViewLux plate reader after 30 min incubation at room temperature.
On the technique in general: qHTS replaces the single test concentration by a dilution series.
Regarding `Nc1ccc(O)c(C(=O)O)c1`, the Potency result was “inactive”.

Regarding `COc1ccc2[nH]cc(CCNC(C)=O)c2c1`, the Potency entry was “inactive”.

On to `NNC(=O)c1ccncc1`, for which the Potency entry was “inactive”.

Regarding `Cc1noc(NS(=O)(=O)c2ccc(N)cc2)c1C`, the Potency entry is “inactive”.

Consider `NC(=O)c1ccccc1O`, for which the Potency entry was “inactive”.

As for `CCCC(CCC)C(=O)O`, the Potency result was “inactive”.

Consider `O=C(O)c1[nH]n(-c2ccc(S(=O)(=O)O)cc2)c(=O)c1N=Nc1ccc(S(=O)(=O)O)cc1`, for which the Potency entry was “inactive”.

For the compound `CC(=O)NS(=O)(=O)c1ccc(N)cc1`, the Potency result is “inactive”.

For the compound `CCCCC(CC)COC(=O)/C=C/c1ccc(OC)cc1` (stereo not given), the Potency result was “inactive”.

Consider `Cc1ccccc1C(OCCN(C)C)c1ccccc1` (stereo not given), for which the Potency entry is “inactive”.

Regarding `NC(N)=O`, the Potency result is “inactive”.

Take `N=C(N)c1ccc(OCCCCCOc2ccc(C(=N)N)cc2)cc1`: the Potency is 11.9 µM (active) and 46.4 µM (active).

Turning to `Cc1cc(=O)n(-c2ccccc2)n1C`, the Potency result is “inactive”.

Regarding `O=c1ccc2ccccc2o1`, the Potency result is “inactive”.

Regarding `CC(C)(Oc1ccc(C2CC2(Cl)Cl)cc1)C(=O)O` (stereo not given), the Potency result was “inactive”.

With `CC(O)CO` (stereo not given), the Potency result is “inactive”.

As for `Nc1ccc(S(=O)(=O)c2ccc(N)cc2)cc1`, the Potency entry is “inactive”.

`Cn1cc[nH]c1=S`: the Potency result is “inactive”.

Regarding `Cc1ccc(C)c(OCCCC(C)(C)C(=O)O)c1`, the Potency entry was “inactive”.

Consider `Nc1ccn([C@H]2CC[C@@H](CO)O2)c(=O)n1`, for which the Potency entry is “inactive”.

Turning to `O=C(O)CCCCC(=O)O`, the Potency entry was “inactive”.

Take `Cc1cn([C@H]2C[C@H](N=[N+]=[N-])[C@@H](CO)O2)c(=O)[nH]c1=O`: the Potency entry is “inactive”.

Turning to `Cc1ccc(S(=O)(=O)NC(=O)NN2CCCCCC2)cc1`, the Potency entry was “inactive”.

In the case of `O=C1CN(/N=C/c2ccc([N+](=O)[O-])o2)C(=O)N1`, the Potency entry is “inactive”.

As to `OC(Cn1cncn1)(Cn1cncn1)c1ccc(F)cc1F`, the Potency result is “inactive”.

`NS(=O)(=O)c1cc(C(=O)O)c(NCc2ccco2)cc1Cl`: the Potency entry is “inactive”.

Regarding `Cn1c(=O)c2[nH]cnc2n(C)c1=O`, the Potency entry was “inactive”.

With `CC(O)C(=O)O` (stereo not given), the Potency entry was “inactive”.

Take `NC(N)=NC(=O)c1nc(Cl)c(N)nc1N`: the Potency entry is “inactive”.

`CC1(C)[C@@H]2CC[C@@]1(C)C(=O)C2`: the Potency result was “inactive”.

For `O=C(O)CS`, the Potency entry was “inactive”.

Consider `CC(=O)Nc1nnc(S(N)(=O)=O)s1`, for which the Potency result was “inactive”.

Take `COC(=O)[C@H](Cc1ccccc1)NC(=O)[C@@H](N)CC(=O)O` (H-Asp-Phe-OMe): the Potency entry is “inactive”.

On to `Nc1ccc(S(=O)(=O)Nc2nccs2)cc1`, for which the Potency result is “inactive”.

`NC(=O)c1cnccn1`: the Potency entry is “inactive”.

`CCCCC1C(=O)N(c2ccccc2)N(c2ccccc2)C1=O`: the Potency result is “inactive”.

As for `O=c1cc[nH]c(=S)[nH]1`, the Potency result is “inactive”.

`Nc1ccc(C(=O)O)cc1`: the Potency result was “inactive”.

For `CCCC(O)C(CC)CO` (stereo not given), the Potency result is “inactive”.

Consider `CCCNC(=O)NS(=O)(=O)c1ccc(Cl)cc1`, for which the Potency result is “inactive”.
